According to PubChem BioAssay AID1863 (Southern Research Specialized Biocontainment Screening …, 2009):
In all, about 300,000 compounds went through this assay and about 480 (0.16%) were called active.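 How the source made its calls: active means inhibition over 29.93%, a cutoff 3 SD above the screen mean, later confirmed by dose response; inconclusive means inhibition over 29.93% but no dose response follow-up; inactive means inhibition at most 29.93% or unconfirmed.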 These entries were drawn from the full list. Measured potencies and affinities stand elsewhere.

Assay: inhibitors of PhoP regulon expression, primary screen, Salmonella Typhimurium, GFP reporter (AID 1863);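 further: 0% = low Mg2+ inducing control and 100% = high Mg2+ repressing control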
Conditions: S. Typhimurium PhoP-regulated promoter GFP reporter, 4 h; at 50 µM; stronger effect = higher value

inhibition, inactive:
CC(=O)c1cccc(S(=O)(=O)N(C)C2CCN(C)CC2)c1 6.64%
COc1cnc(-c2cccc(C(F)(F)F)c2)[nH]c1=O -6.31%
COc1cnc(-c2ccccc2)[nH]c1=O 3.46%
CCN(CC)CCNC(=O)C(=O)Nc1ccc2c(c1)N(S(=O)(=O)c1cccs1)CCC2 0.58%
CC1(C)CC(=O)c2sc(NS(=O)(=O)c3ccc(Cl)cc3)nc2C1 -6.02%
CCn1c(CSc2nnc(-c3ccncc3)n2CCOC)nc2cc(C(=O)O)ccc21 1.32%
CC(C)(C)NCC(O)COc1ccc(Br)cc1 (stereo not drawn) -5.49%
COc1ccc(NCC(O)COc2ccc(C(C)(C)C)cc2)cc1 (stereo not drawn) 18.9%
Cc1ccc(Nc2cc(C)c3ccc(O)cc3n2)cc1C 59.6%
COc1ccc(Nc2cc(C)c3ccccc3n2)cc1 -10.8%
CC(=O)Nc1ccc(Nc2cc(C)c3ccccc3n2)cc1 -1.27%
COC(=O)c1cc(Nc2cc(C)c3c(O)cccc3n2)cc(C(=O)OC)c1 1.78%
O=C(Nc1ccccc1)c1cnc(-c2ccccc2)nc1-c1ccccc1 -0.26%
NC(=O)C1CCN(C(=O)CSc2ccccn2)CC1 -5.25%
CCCCCCNC(=O)c1cc(S(=O)(=O)N2CCc3ccccc32)ccc1F -0.27%
O=C(NNCc1ccc(O)cc1)c1ccccc1Cl -5.79%
CCOC(=O)C(NC(C)=O)C(O)c1ccc([N+](=O)[O-])cc1 (stereo not drawn) 4.56%
NC(CO)C(O)c1ccc([N+](=O)[O-])cc1 (stereo not drawn) 2.92%
O=[N+]([O-])c1ccc(C(O)C(CO)NC(=S)Nc2ccccc2)cc1 (stereo not drawn) -9.91%
O=C(Cc1ccccc1)NC(C(=O)O)C(O)c1ccc([N+](=O)[O-])cc1 (stereo not drawn) 2.69%
O=C(O)CC(Cc1ccccc1)C(=O)Nc1ccc([N+](=O)[O-])cc1 (stereo not drawn) -0.18%
O=C(O)CC(Cc1ccc(Cl)cc1)C(=O)Nc1ccc([N+](=O)[O-])cc1 (stereo not drawn) -6.77%
COc1ccc(S(=O)(=O)N2CCCCCC2)cc1N(C)S(=O)(=O)c1ccc(C)cc1 -9.69%
CCCC(=O)N(c1ccc(OCC)cc1)C1C=CS(=O)(=O)C1 (stereo not drawn) -5.2%
COC(=O)C(c1cc(OC)c(O)c(OC)c1)(N1CCNC(C)C1)C(F)(F)F (stereo not drawn) 1.17%
O=C(O)c1cn(C2CCCCC2)c2ccccc2c1=O -3.48%
C[C@@H]1CN(c2c(F)c(N)c3c(=O)c(C(=O)O)cn(C4CC4)c3c2F)C[C@H](C)N1 -7.7%
CCOC(=O)c1cn(C2CC2)c2c(F)c(F)c(F)cc2c1=O -6.9%
COC(=O)c1ccc(NC(=O)C(OC)c2ccccc2)cc1 (stereo not drawn) 5.34%
O=C(NNC(=O)c1ccccc1OCc1ccc(F)cc1)c1ccccc1O 1.71%
COc1cccc(Oc2ccc(S(=O)(=O)N3CCCC3)cc2[N+](=O)[O-])c1 -0.65%
COc1ccc([C@@H]2[C@@H]3C(=O)N(C(C)(C)C)C(=O)[C@@H]3[C@]3(Cc4ccccc4)C(=O)N(c4ccccc4)C(=O)N23)cc1 6.74%
O=C(COc1ccccc1F)NNC(=O)c1ccc2c(=O)n3c(nc2c1)CCC3 -5.21%
CC(CN1CCCCC1)OC(=O)C(C)(c1ccccc1)c1ccccc1 (stereo not drawn) -9.7%
O=S(=O)(NCC1CCCO1)c1ccc(S(=O)(=O)N(Cc2ccc(F)cc2)Cc2ccco2)cc1 (stereo not drawn) 2.4%
CCCC(=O)Nc1c2c(nc3ccccc13)N(c1ccccc1)CC2 -4.18%
CCN(CCCCN1C(=O)c2ccccc2C1=O)c1ccc2c(c1)C(=O)N(C)C2=O -8.03%
COc1ccc(-c2cc3ccccc3n2CC(O)Cn2nc(C)cc2C)cc1 (stereo not drawn) 1.53%
O=C(O)c1cn(-c2ccc(N3CCCC3)c(F)c2)c2c(F)c(F)c(F)cc2c1=O -6.63%
O=C(O)c1cn(-c2ccc(F)cc2)c2cc(Cl)c(F)cc2c1=O 5.58%
O=C(/C=C/c1ccc([N+](=O)[O-])cc1)NCCc1ccccc1 6.48%
O=c1cc(N2CCN(c3ccccc3F)CC2)[nH]c(=O)n1-c1ccc(Br)cc1 -3.95%
Cc1sc2ncnc(Nc3ccccc3)c2c1C 8.39%
Cc1sc2ncnc(N/N=C/c3cccc(O)c3)c2c1C -0.11%
Cc1sc2ncnc(N/N=C/c3ccc(O)cc3)c2c1C 11.1%
C/C(=N\Nc1ncc(Cl)cc1Cl)c1ccccn1 9.66%
C=CCN(c1ccc(C(=O)NCCCn2ccnc2)cc1)S(C)(=O)=O 0.81%
Cc1ccc2c(=O)c(C(=O)c3ccc(F)cc3)cn(CC(=O)NCc3ccco3)c2n1 -4.56%
CCOC(=O)c1c(NC(=O)COC(=O)c2ccccn2)sc(C(=O)N(C)C)c1C 2.57%
C/C(=N\NC(=O)c1ccccc1Cl)c1ccccn1 5.97%
C/C(=N\NC(=O)c1cc(Br)ccc1O)c1ccccn1 3.69%
COc1ccc(CC(=S)NCCc2ccccc2)cc1 -4.36%
O=C(NC1CCCC1)C(c1ccccn1)N(Cc1ccc(F)cc1)C(=O)c1csnn1 (stereo not drawn) 0.43%
CCCCCCSc1cc(-c2nc3ccc(Cl)cn3c2NCCCC)ccc1OC -3.84%
COc1cc2ccc3c(CCN(C)C)cc(OC)c(OC)c3c2cc1OC -2.35%
CCCCn1nnnc1NCc1cc(OC)c(OC)cc1OC 35.9%
CC(=O)Oc1ccc(OC(C)=O)c(SCCCCCCl)c1 -1.06%
O=C(Nc1ccc(S(=O)(=O)N2CCc3ccccc3C2)cc1)C1CCCO1 (stereo not drawn) 13.2%
CCCCCn1c(CCNC(=O)c2cccs2)nc2ccccc21 11.2%
COc1ccccc1C(=O)OCc1ccc2sc(C)nc2c1 5.75%
C=CCNc1nc(Cl)nc(Nc2ccc([N+](=O)[O-])cc2)n1 13.8%
CC(C)c1cc(=O)n2[nH]c(SCc3ccccc3Cl)nc2n1 -7.54%
CCCOc1ccc(C(=O)NCCC(=O)NCCCC(=O)O)cc1 8.01%
CN(C)C/C(Cl)=C(\Cl)c1ccccc1 4.69%
COC(=O)c1c(NC(=O)c2ccco2)sc2c1CCN(C(C)C)C2 3.8%
CC(C)N1CCc2c(sc(NC(=O)c3ccc([N+](=O)[O-])o3)c2C(N)=O)C1 18%
NC(=O)c1c(NC(=O)c2ccc([N+](=O)[O-])o2)sc2c1CCCC2 -3.86%
CN1CCc2c(sc(NC(=O)c3ccco3)c2C(N)=O)C1 -4.37%
CC(C)(C)c1ccc(C(=O)N2CCN(C(=O)c3ccco3)CC2)cc1 1.4%
Cc1nn(-c2ccccc2)c(N2CCCC2)c1C=O -1.38%
O=S(=O)(c1ccccc1)c1nc(-c2ccco2)oc1NCCCn1ccnc1 5.16%
CC(C)N(C(=O)COC(=O)[C@@H]1CC(O)CN1S(=O)(=O)c1ccc(C(C)(C)C)cc1)C(C)C (stereo partly drawn) 0.76%
CC(=O)C[C@H]1c2cc(C(F)(F)F)ccc2S(=O)(=O)N1c1ccc(N(C)C)cc1 -9.83%
Cc1c(N2C(=O)c3ccc(Br)cc3C2=O)c(=O)n(-c2ccccc2)n1C 2.78%
CCCCCCCCC(=O)N1CCN(c2cc3c(cc2F)c(=O)c(C(=O)O)cn3CC)CC1 1.94%
CCCCCCn1cc(C(=O)O)c(=O)c2cc(F)c(N3CCN(C(=O)OCC)CC3)cc21 5.63%
C=CCNC(=S)N1CCN(c2ncc3c(=O)c(C(=O)O)cn(CC)c3n2)CC1 14%
CCn1cc(C(=O)O)c(=O)c2cnc(N3CCN(C(=S)Nc4ccccc4)CC3)nc21 5.11%
CCOC(=O)c1cn(CC)c2cc(N3CCN(C)CC3)c(F)cc2c1=O 0.76%
CCCCCCCC(=O)N1CCN(c2cc3c(cc2F)c(=O)c(C(=O)O)cn3CC)CC1 9.66%
O=C(N/N=C1\CC2CC=CC12)c1ccccc1Cl (stereo not drawn) -4.57%
CC1(C)C(=O)Nc2ccccc2N1C(=O)c1ccc([N+](=O)[O-])cc1 7.48%
CCS(=O)(=O)N1CCCC(C(=O)NCC2CCCO2)C1 (stereo not drawn) 9.13%
COCCn1c(SCc2nnc(-c3ccccc3)o2)nc2sc3c(c2c1=O)CCC3 1.92%
O=C(NCc1cccnc1)/C(=C/c1ccco1)NC(=O)c1ccccc1 -2.07%
CCOc1ccc(C(=O)OCC(=O)NCCCc2ccccc2)cc1 -6.34%
COCCN1C=C2C(=O)C(C)(OC(=O)C3CCCC3)C(=O)C(c3ccccc3)=C2C=C1CCCC(=O)OC (stereo not drawn) 0.275%
O=C(c1ccc(NS(=O)(=O)c2ccc3c(c2)OCCO3)cc1)N1CCCCC1 -6.01%
Cn1cc(S(=O)(=O)NC2CCCCC2)c(=O)n(C)c1=O -6.38%
Cc1cc(C)nc(/N=C(\N)N(Cc2ccccc2)Cc2ccccc2)n1 -3.9%
COc1ccc(/C=N/NS(=O)(=O)c2ccc(C)cc2)cc1OC(=O)c1ccccc1 -3.56%
CCCCCCn1cc(C(=O)O)c(=O)c2cc(F)c(N3CCN(C)CC3)cc21 -2.32%
O=C(O)c1cn(C2CC2)c2cc(N3CCN(S(=O)(=O)c4ccc5c(c4)OCCO5)CC3)c(F)cc2c1=O 28.5%
